The values that follow come from PubChem BioAssay (Tox21).

Records with an inconclusive call do not appear. A number with no mark means an inactive call. Active and inactive are the calls of the source. The call rests on the fitted dose curve; in most records, active means well fitted cell-killing curve with a large enough effect in the repeat runs; inconclusive means weak or mixed curves; inactive means no such curve, though single readings can be large or run the other way.
On the % scale 0 is the no-effect control and ±100 the full control effect; potency means the concentration at half of the fitted maximal effect.

The test can be described thus: qHTS assay for identifying genotoxic compounds that show differential cytotoxicity against isogenic chicken DT40 cell lines with known DNA damage response pathways - Rad54/Ku70 mutant cell line (AID 743015). Further: nearly all actives have a fitted effect of over 60% in size. Particulars: DT40 Rad54/Ku70 mutant viability, CellTiter-Glo, 40 h; series mostly up to 66.8 µM; activity change, negative = cytotoxicity: at the top concentration. (In general: Quantitative high-throughput screening tests each substance at several concentrations.)
As to `CC(C)CN(C[C@@H](O)[C@H](Cc1ccccc1)NC(=O)O[C@H]1CO[C@H]2OCC[C@H]21)S(=O)(=O)c1ccc(N)cc1`, the Potency was 29.8 µM (active).
Turning to `CC#CCC(C)[C@H](O)/C=C/[C@@H]1[C@H]2C/C(=C/CCCC(=O)O)C[C@H]2C[C@H]1O` (stereo partly drawn), the “activity change, negative = cytotoxicity” value is 4.71%.
Regarding `COc1ccc(C(=O)Nc2ccccc2CCC2CCCCN2C)cc1` (stereo not drawn), the “activity change, negative = cytotoxicity” value was -10.3%.
Same read-out and setting: under `CS(=O)(=O)c1ccc(C2=C(c3ccccc3)C(=O)OC2)cc1` stands 3.95%.
In the case of `CCCCCCCCCCCCCCCCCC[N+](C)(C)CCC[Si](OC)(OC)OC`, the Potency is 10.6 µM (active).
Take `C[N+]1(C)[C@@H]2CC(OC(=O)C(O)(c3cccs3)c3cccs3)C[C@H]1[C@@H]1O[C@@H]12` (stereo partly drawn): the “activity change, negative = cytotoxicity” value was 3.61%.
Turning to `CC(C)NCC(O)COc1ccccc1-n1cccc1` (stereo not drawn), the “activity change, negative = cytotoxicity” value is 2.99%.
The same measure, in the same setting: the value for `CC(NNC(=O)c1ccccc1)c1ccccc1` (stereo not drawn) was -19.8%.
Take `COc1ccc2c(=O)c(C)c(-c3ccccc3)oc2c1CN(C)C`: the Potency is 18.8 µM (active).
Consider `CC1(C)[C@@H]2CC[C@@]1(C)[C@H](OC(=O)CSC#N)C2`, for which the “activity change, negative = cytotoxicity” value was -17.2%.
`O=S(=O)(O)c1cc(O)c2c(N=Nc3ccc(Nc4ccccc4)c4c(S(=O)(=O)O)cccc34)cc(S(=O)(=O)O)cc2c1`: the Potency is 13.3 µM (active).
Turning to `CN1C(=O)CN2CCc3ccccc3C2c2cc(Cl)ccc21` (stereo not drawn), the “activity change, negative = cytotoxicity” value is -1.3%.
Turning to `CC1(C)C(\C=C/C=C\C=C/C=C2/N(CCCCS(=O)(=O)O)c3ccc4ccccc4c3C2(C)C)=[N+](CCCCS(=O)(=O)[O-])c2ccc3ccccc3c21`, the Potency is 29.8 µM (active).
